The source made the active and inactive calls. No stated cut-off is given here; in the data, active means potency below about 10 µM; inactive means the rest.
Target: Lysosomal acid glucosylceramidase (Homo sapiens) (UniProt P04062)
Assay: Glucocerebrosidase-p2 (AID 348)
Conditions: purified GBA, blue fluorogenic substrate, 40 min
Source text: Beta-glucocerebrosidase catalyzes the hydrolysis of beta-glucocerebroside to glucose and ceramide. The inherited deficiency of beta-glucocerebrosidase results in Gaucher disease, which is characterized by a wide variety of symptoms including hepatosplenomegaly, anemia, thrombocytopenia, bony lesions and bone marrow infiltration with characteristic storage cells, known as Gaucher cells. There are also forms of the disorder affecting the central nervous system. Patients with the same genotypes can manifest with diverse clinical presentations and it is believed that improper folding and trafficking of beta-glucocerbrosidase may contribute to the phenotypes observed.
Low molecular weight molecules, acting as chaperones, may potentially restore trafficking of misfolded beta-glucocerebrosidase from the endoplasmic reticulum to the lysosomes, thereby enhancing functional lysosomal beta-glucocerebrosidase activity.
Using normal beta-glucocerebrosidase, an assay was developed to screen for small molecule inhibitors that could potentially act as molecular chaperones on the mutant forms [developed with NIH investigator Dr. Ellen Sidransky#s laboratory]. Two pro-fluorescent substrates were chosen for two screens against a small molecule library. One beta-glucocerebrosidase assay used Resorufin beta-D-Glucopyranoside (Marker Gene Technology Inc.), generating a red fluorescent product. The second assay used […] fluorescent product. The Km for the Resorufin beta-D-Glucopyranoside and Fluorescein di-beta-D-Glucopyranoside were determined to be 71.2 uM and 855 uM, respectively. The IC50 values of Conduritol B Epoxide, a known glucocerebrosidase inhibitor, were determined to be 87.5 uM and 117 uM, respectively. The use of two difference pro-fluorescent substrates in the screens helped to eliminate false positives. All compounds were screened in a titration series resulting in AC50s (e.g., IC50s or EC50s). Data normalization and AC50 calculations were accomplished using GeneData software.
NCGC Assay Protocol Summary
Both enzyme and substrate were diluted in buffer composed of 50mM citric acid/KH2PO4, 10mM sodium taurocholate and 0.01% tween-20 at pH 5.9. The final concentration of the enzyme was 0.2 nM in both assays. The compound library was titrated in 7 to 15 concentrations for the primary screens with a final concentration ranging from 0.6 nM to 50 uM. This particular assay protocol is for the "blue" substrate, and it was performed in 1536-well plate format as follows:
Blue fluorescence substrate assay:
1 uL substrate (final concentration of 80 uM)
Incubate at room temperature (RT) for 40 minutes
3 uL stop solution (1 M NaOH and 1 M glycine in water)
Read the plate in Viewlux plate reader (Ex=365(10) and Em=440(10)).
Potency means the concentration at half of the fitted maximal effect.

Chain of Lysosomal acid glucosylceramidase (Homo sapiens) (P04062 whole entry, looked up): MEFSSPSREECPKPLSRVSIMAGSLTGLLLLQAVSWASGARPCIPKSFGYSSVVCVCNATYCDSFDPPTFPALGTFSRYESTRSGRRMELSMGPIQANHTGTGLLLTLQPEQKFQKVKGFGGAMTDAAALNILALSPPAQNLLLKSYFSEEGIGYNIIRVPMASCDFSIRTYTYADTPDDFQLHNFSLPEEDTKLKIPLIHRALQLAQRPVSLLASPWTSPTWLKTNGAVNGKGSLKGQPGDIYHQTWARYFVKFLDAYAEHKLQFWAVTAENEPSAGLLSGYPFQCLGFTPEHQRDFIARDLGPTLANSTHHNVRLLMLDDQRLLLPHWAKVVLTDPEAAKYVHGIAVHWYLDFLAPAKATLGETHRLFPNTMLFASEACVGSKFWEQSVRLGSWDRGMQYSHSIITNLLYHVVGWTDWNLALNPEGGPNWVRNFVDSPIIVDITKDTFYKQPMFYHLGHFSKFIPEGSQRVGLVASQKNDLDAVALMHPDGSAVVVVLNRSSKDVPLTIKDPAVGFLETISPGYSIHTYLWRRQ

Potency, active:
CN(C)c1ccc(-c2nc(N(C)Cc3ccco3)c3ccccc3n2)cc1 6.72 µM

Potency, inactive:
COc1ccccc1CNc1ncncc1-c1ccoc1 > 11.4 µM
CN(C)c1ncnc2ccc(-c3ccoc3)cc12 > 11.4 µM
CN1CCN(c2ncc3nc(CCc4ccccc4)c(=O)n(C4CC4)c3n2)CC1 > 11.4 µM
COCCn1c(=O)c(-c2cn(C)c3ccccc23)nc2cnc(N3CCNCC3)nc21 > 11.4 µM
O=C(Nc1cccc(F)c1)N1CCC2(CC1)CCN(C(=O)c1csnn1)CC2 > 11.4 µM
COc1cccc(Cn2c(=O)c(-c3ccc(F)cc3)nc3cnc(OC)nc32)c1 > 11.4 µM
COCCn1c(=O)c(-c2ccccc2)nc2cnc(N3CCNCC3)nc21 > 11.4 µM
Cc1nc2cnc(OCc3ccccc3)nc2n(C)c1=O > 11.4 µM
Cn1c(=O)c(-c2cc(F)cc(F)c2)nc2cnc(Oc3ccccc3)nc21 > 11.4 µM
Cc1cccc(CNc2ncncc2-c2ccc3c(c2)OCO3)c1 > 11.4 µM
COC(=O)N1CCC2(CC1)CN(C(=O)Nc1cccc(C#N)c1)C2 > 11.4 µM
Cc1ccccc1-c1ccc2ncnc(NC3CC3)c2c1 > 11.4 µM
Cn1cccc1C(=O)N1CCC2(CC1)CN(C(=O)Nc1ccccc1)C2 > 11.4 µM
Cc1nc2cnc(N3CCNCC3)nc2n(Cc2cccs2)c1=O > 11.4 µM
O=c1c(-c2ccc(Cl)cc2)nc2cnc(N3CCNCC3)nc2n1Cc1cccs1 > 11.4 µM
COC(=O)N1CCC2(CCN(C(=O)Nc3ccccc3)CC2)CC1 > 11.4 µM
COc1cccc(Cn2c(=O)c(-c3cccs3)nc3cnc(N(C)C)nc32)c1 > 11.4 µM
CCNc1ncc2ncc(=O)n(Cc3cccs3)c2n1 > 11.4 µM
O=C(Nc1cccc(F)c1)N1CC[C@@]2(CCCN(C(=O)c3cccc(F)c3)C2)C1 > 11.4 µM
O=c1c(-c2ccc(F)cc2)nc2cnc(Oc3ccccc3)nc2n1Cc1cccs1 > 11.4 µM
COc1ccc(C(=O)N2CCC3(CCN(C)CC3)CC2)cc1 > 11.4 µM
COc1ccc(-n2c(=O)cnc3cnc(N(C)C)nc32)cc1 > 11.4 µM
Cc1ccccc1-c1cc(N2CCN(C)CC2)ncn1 > 11.4 µM
c1ccc(CNc2cc(-c3cccnc3)ncn2)cc1 > 11.4 µM
COc1ccc(Oc2ncc3nc(-c4cn(C)c5ccccc45)c(=O)n(C4CC4)c3n2)cc1 > 11.4 µM
COc1ccccc1CCn1c(=O)c(-c2cccc(F)c2)nc2cncnc21 > 11.4 µM
O=C(Nc1ccccc1)N1CCCC2(CCN(C(=O)c3ccco3)CC2)C1 > 11.4 µM
CNc1ncnc2ccc(-c3ccccc3C)cc12 > 11.4 µM
COc1ccc(C(=O)N2CCC[C@@]3(CCN(Cc4ccc(C#N)cc4)C3)C2)cc1 > 11.4 µM
Cn1c(=O)c(-c2cc(F)cc(F)c2)nc2cnc(N3CCOCC3)nc21 > 11.4 µM
O=C(c1ccncc1)N1CCC2(CC1)CCN(C(c1ccccc1)c1ccccc1)CC2 > 11.4 µM
COCCn1c(=O)c(C)nc2cnc(Oc3ccc(OC)cc3)nc21 > 11.4 µM
O=c1c(-c2cccs2)nc2cnc(N3CCOCC3)nc2n1-c1ccccc1 > 11.4 µM
FC(F)(F)c1ccccc1-c1nc(NCCN2CCOCC2)c2ccccc2n1 > 11.4 µM
COc1cccc(Cn2c(=O)cnc3cncnc32)c1 > 11.4 µM
COc1cccc(Nc2ncc3nc(C)c(=O)n(CCc4ccccc4)c3n2)c1 > 11.4 µM
COc1cccc(Cn2c(=O)c(-c3ccc(F)cc3)nc3cnc(N(C)C)nc32)c1 > 11.4 µM
CN(Cc1ccco1)c1ncncc1-c1cccc(C#N)c1 > 11.4 µM
CCNc1ncc2nc(C)c(=O)n(Cc3ccc(F)cc3)c2n1 > 11.4 µM
